Data on 28 compounds can be found in the supplement of paper PMC6331611.

Where “and” joins values, the source holds several entries; their conditions need not be identical. Identical values can stand only once. ± gives the standard deviation of the averaged measurements. The full ranking holds about 1,600 compounds; the median of “normalized intracellular growth (luminescence, IQM-normalized) in RAW264.7 macrophages” is about 1, and the lowest 2% start at about 0.43. This excerpt belongs to a sample that is enriched for the lowest values.

The assay concerns Salmonella enterica serovar Typhimurium SL1344. The assay can be described thus: normalized intracellular growth (luminescence, IQM-normalized) in RAW264.7 macrophages (fraction of plate interquartile mean); higher = more bacterial growth (less inhibition). As to conditions: 10 µM.

Compound `CN(C)c1cnccn1` displayed a normalized intracellular growth (time point: T3 (3 h)) of 0.967 ± 0.046 and a normalized intracellular growth (time point: Tfinal (~6 h)) of 0.904 ± 0.32.
Taken in the same sequence, the figures for `OC[C@H]1O[C@@H](O[C@@H]2[C@@H](CO)OC(O)(CO)[C@H]2O)[C@H](O)[C@@H](O)[C@H]1O` (mixture of isomers) were 0.999 ± 0.021 and 0.958 ± 0.011.
As to `CN(C)CC[C@@H](c1ccc(Cl)cc1)c1ccccn1`, the normalized intracellular growth runs as follows: (time point: T3 (3 h)) 1 and 1.05; (time point: Tfinal (~6 h)) 1.01 and 0.736.
`C[C@H]1[C@H](OC(=O)CCC(=O)O)O[C@@H]2O[C@@]3(C)CC[C@H]4[C@H](C)CC[C@@H]1[C@@]24OO3` had a normalized intracellular growth (time point: T3 (3 h)) of 0.899 ± 0.045 and a normalized intracellular growth (time point: Tfinal (~6 h)) of 0.869 ± 0.028.
Take `CCCCCCCCCCCCCCCC(=O)OC[C@@H](NC(=O)C(Cl)Cl)[C@H](O)c1ccc([N+](=O)[O-])cc1`: the normalized intracellular growth runs as follows: (time point: T3 (3 h)) 1.04 ± 0.037; (time point: Tfinal (~6 h)) 0.822 ± 0.14.
As for `CO/N=C1\C[C@]2(C[C@@H]3C[C@@H](C/C=C(\C)C[C@@H](C)/C=C/C=C4\CO[C@@H]5[C@H](O)C(C)=C[C@@H](C(=O)O3)[C@]45O)O2)O[C@H](/C(C)=C/C(C)C)[C@H]1C`, the normalized intracellular growth worked out at 0.979 ± 0.022 (time point: T3 (3 h)) and 0.831 ± 0.033 (time point: Tfinal (~6 h)).
`CCn1cc(C(=O)O)c(=O)c2cc(F)c(N3CCNCC3)cc21`: the normalized intracellular growth (time point: T3 (3 h)) turned out to be 1.07 ± 0.028 and the normalized intracellular growth (time point: Tfinal (~6 h)) came to 1.19 ± 0.029.
On to `CCCCC(CC)COC(=O)CC(C(=O)OCC(CC)CCCC)S(=O)(=O)O` (stereo unspecified), for which the normalized intracellular growth reads like this: (time point: T3 (3 h)) 0.943 ± 0.069; (time point: Tfinal (~6 h)) 0.958 ± 0.027.
As to `Cc1cc(C(C)(C)C)c(O)c(C(C)(C)C)c1`, the normalized intracellular growth is 1.06 ± 0.046 (time point: T3 (3 h)) and 0.834 ± 0.12 (time point: Tfinal (~6 h)).
With `COc1cc(Cc2cnc(N)nc2N)cc(OC)c1OC`, the normalized intracellular growth was 0.563 ± 0.068 (time point: T3 (3 h)) and 0.155 ± 0.025 (time point: Tfinal (~6 h)).
Compound `C#C[C@]1(OC(C)=O)CC[C@H]2[C@@H]3CCC4=CC(=O)CC[C@@H]4[C@H]3CC[C@@]21C` had a normalized intracellular growth (time point: T3 (3 h)) of 1.03 ± 0.046 and a normalized intracellular growth (time point: Tfinal (~6 h)) of 0.972 ± 0.043.
Taken in the same sequence, the figures for `C[C@@H]1CN(c2c(F)c(N)c3c(=O)c(C(=O)O)cn(C4CC4)c3c2F)C[C@H](C)N1` were 1.08 ± 0.037 and 0.0132 ± 0.002.
On the same counts, the results for `NCCCC(=O)O` [gamma-AMINOBUTYRIC ACID] are 0.9762 ± 0.0094 and 1.05 ± 0.096.
On to `CC(=O)N(c1onc(C)c1C)S(=O)(=O)c1ccc(N)cc1`, for which the normalized intracellular growth came out at 0.951 ± 0.011 (time point: T3 (3 h)) and 1.02 ± 0.17 (time point: Tfinal (~6 h)).
Taken in the same sequence, the figures for `CC(O)CC(C)(C)O` (stereo unspecified) were 1.05 ± 0.086 and 0.769 ± 0.19.
Turning to `CCCc1nc(C)c2c(O)nc(-c3cc(S(=O)(=O)N4CCN(CC)CC4)ccc3OCC)nn12`, the normalized intracellular growth runs as follows: (time point: T3 (3 h)) 0.997 ± 0.027; (time point: Tfinal (~6 h)) 0.899 ± 0.1.
Taken in the same sequence, the figures for `COc1ccc(C(=O)c2ccc(C)cc2)c(O)c1` were 1.02 ± 0.028 and 0.926 ± 0.2.
Consider `CCOc1nc2cccc(C(=O)O)c2n1Cc1ccc(-c2ccccc2-c2nnn[nH]2)cc1`, for which the normalized intracellular growth was determined as 0.992 ± 0.057 (time point: T3 (3 h)) and 1.04 ± 0.034 (time point: Tfinal (~6 h)).
With `CN1CCN(c2c(F)cc3c(=O)c(C(=O)O)cn4c3c2SCC4)CC1`, the normalized intracellular growth (time point: T3 (3 h)) was determined as 0.982 ± 0.061 and the normalized intracellular growth (time point: Tfinal (~6 h)) amounted to 0.095 ± 0.094.
Compound `N[C@@H](Cc1ccc(O)cc1)C(=O)O` came in with a normalized intracellular growth (time point: T3 (3 h)) of 0.934 ± 0.037 and a normalized intracellular growth (time point: Tfinal (~6 h)) of 0.846 ± 0.31.
For `O=C(O)c1cn(C2CC2)c2cc(N3CCNCC3)c(F)cc2c1=O`, the normalized intracellular growth by setting is: (time point: T3 (3 h)) 1.14 ± 0.019; (time point: Tfinal (~6 h)) 0.0127 ± 0.00088.
On to `CC1CCc2cc(F)cc3c(=O)c(C(=O)O)cn1c23` (stereo unspecified), for which the normalized intracellular growth was determined as 0.937 ± 0.026 (time point: T3 (3 h)) and 0.389 ± 0.025 (time point: Tfinal (~6 h)).
For `CC1(C)S[C@@H]2[C@H](N3C(=O)[C@@H](c4ccccc4)NC3(C)C)C(=O)N2[C@H]1C(=O)O`, the normalized intracellular growth is, setting by setting: (time point: T3 (3 h)) 1 ± 0.031; (time point: Tfinal (~6 h)) 0.974 ± 0.056.
Consider `CN1CCN(c2cc3c(cc2F)c(=O)c(C(=O)O)cn3-c2ccc(F)cc2)CC1`, for which the normalized intracellular growth is, setting by setting: (time point: T3 (3 h)) 0.634 ± 0.14; (time point: Tfinal (~6 h)) 0.982 ± 0.093.
Taken in the same sequence, the figures for `CN1CC(=O)N2[C@H](c3ccc4c(c3)OCO4)c3[nH]c4ccccc4c3C[C@@H]2C1=O` were 1.06 ± 0.072 and 0.783 ± 0.27.
On the same counts, the results for `CC(=O)Nc1ccc(S(=O)(=O)c2ccc(NC(C)=O)cc2)cc1` are 1.01 ± 0.04 and 0.912 ± 0.062.
Turning to `CCCCCCCCCc1ccc(OCCOCCOCCOCCOCCOCCOCCOCCOCCO)cc1`, the normalized intracellular growth by setting is: (time point: T3 (3 h)) 0.99 ± 0.013; (time point: Tfinal (~6 h)) 1.1 ± 0.048.
`OC[C@@H](O)[C@@H](O)CO` came in with a normalized intracellular growth (time point: T3 (3 h)) of 0.947 ± 0.1 and a normalized intracellular growth (time point: Tfinal (~6 h)) of 1.08 ± 0.11.
